The values that follow come from PubChem BioAssay (NCI).

Among the test systems are T-47D breast; BT-549 breast; MDA-MB-435 melanoma; MCF7 breast; HCT-116 colon; HCC-2998 colon; KM12 colon; SW-620 colon.
What all share (assay): NCI-60 one-dose screen, 48 h (100 = growth as untreated, 0 = no growth, -100 = all killed)
What all share (conditions): 10 µM unless noted

The panel holds about 83,000 compounds, 20% with a hit somewhere; the sample as a whole holds those more often.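 Single-dose data. Exposure time 48 hours. Values below 10 considered active.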 A number with no mark means an inactive call. Calls of active or inactive are those of the source.

In the case of `CC(C)(C)c1cc(NC(=O)Nc2ccc(-c3cn4c5c(sc4n3)CCc3cn(CCCN4CCCCC4)cc3-5)cc2)no1`, the growth was -32.8% (active) in the assay on T-47D breast; 109% in the assay on BT-549 breast; -98.5% (active) in the assay on MDA-MB-435 melanoma; -79% (active) with MCF7 breast; -96.2% (active) in the assay with HCT-116 colon; -82.7% (active) with HCC-2998 colon. Further, in the assay on KM12 colon, the growth is -78% (active).
For the compound `Cc1ccc2c(n1)C(=O)C(Cl)=C(Nc1cccc(C(F)(F)F)c1)C2=O`, the growth with T-47D breast was -41.9% (active); with BT-549 breast, 123%; with MDA-MB-435 melanoma, 71.3%; in the assay on MCF7 breast, -54.7% (active); with HCT-116 colon it was -25.9% (active); in the assay with HCC-2998 colon it was 108%. Besides, in the assay on KM12 colon, the growth is 106%.
As for `COc1ccc(C2c3[nH]c4ccc(Cl)cc4c3CCN2c2oc(CO)nc2C#N)cc1` (configuration not stated), the growth with T-47D breast was 43.1%; with MDA-MB-435 melanoma it was 15.2%; with SW-620 colon, 32.9%; in the assay with MCF7 breast, 32%; with HCT-116 colon it was 32.1%; with HCC-2998 colon, 57%. In addition, the growth with KM12 colon is 23.4%.
Regarding `CN(C)S(=O)(=O)c1ccc(-c2nc(C(Cl)Cl)nc3cc(-c4ccccc4)nn23)cc1`, the growth with T-47D breast is 89.5%; in the assay on MDA-MB-435 melanoma, 81.6%; in the assay on SW-620 colon, 49.6%; in the assay on MCF7 breast it was 72%; with HCT-116 colon, 72.3%; with HCC-2998 colon it was 100%. Moreover, the growth in the assay on KM12 colon was 74%.
As for `Clc1ccc2[nH]cc(-c3cncn3CCc3ccc4c(c3)OCO4)c2c1`, the growth in the assay with T-47D breast is 37.8%; in the assay with MDA-MB-435 melanoma, 71.3%; in the assay on SW-620 colon, 79.5%; in the assay on MCF7 breast, 63%; in the assay on HCT-116 colon, 63.2%; in the assay with HCC-2998 colon, 89.9%. Moreover, the growth with KM12 colon is 74.6%.
For the compound `Cc1c(C(=O)/C=C/c2ccc(Cl)cc2)nnn1-c1ccc2oc(=O)ccc2c1`, the growth with T-47D breast is 85.5%; in the assay on BT-549 breast, 109%; in the assay on MDA-MB-435 melanoma it was 99.7%; with MCF7 breast, 42.2%; in the assay with HCT-116 colon, 88.5%; in the assay with HCC-2998 colon, 104%. Besides, the growth with KM12 colon is 99.8%.
Regarding `O=C(COc1ccc(/C=C2\C(=O)Nc3cc(Cl)ccc32)cc1)Nc1ccc(Cl)cc1`, the growth with T-47D breast was 68%; in the assay on BT-549 breast it was 70.3%; in the assay with MDA-MB-435 melanoma, 51.2%; in the assay with MCF7 breast it was 47.1%; in the assay with HCT-116 colon, 54.8%; in the assay on HCC-2998 colon it was 96.1%. For the same compound, in the assay with KM12 colon, the growth was 36.4%.
In the case of `Cc1ccc(-c2cc3nc(C(Cl)Cl)nc(-c4ccc(S(=O)(=O)N(C)C)cc4)n3n2)cc1`, the growth was 93.8% with T-47D breast; 88.6% in the assay with MDA-MB-435 melanoma; 83.1% with SW-620 colon; 74.2% with MCF7 breast; 62.9% in the assay on HCT-116 colon; 91.7% in the assay with HCC-2998 colon. The growth in the assay with KM12 colon was 86.5%.
Consider `CC(=O)OC[C@@]12Oc3c(cccc3-c3ccc(O)c4c3O[C@]3(COC(C)=O)C(=C4O)C(=O)C[C@H](C)[C@@H]3OC(C)=O)C(O)=C1C(=O)C[C@H](C)[C@@H]2OC(C)=O`, for which the growth with T-47D breast was 4.37% (active); with BT-549 breast it was -1.88% (active); in the assay on MDA-MB-435 melanoma, 13%; with MCF7 breast, 5.84% (active); in the assay on HCT-116 colon, 10.8%; with HCC-2998 colon, 23.7%. In the assay on KM12 colon, the growth is 8.74% (active).
Take `COc1ccc(OC)c(CCn2cncc2-c2c[nH]c3ccc(Cl)cc23)c1`: the growth is 20.1% in the assay with T-47D breast; 12.8% in the assay with MDA-MB-435 melanoma; 43.4% in the assay with SW-620 colon; 21.6% in the assay with MCF7 breast; 34.5% in the assay on HCT-116 colon; 72.4% with HCC-2998 colon. Besides, in the assay on KM12 colon, the growth was 40.6%.
Consider `CCN(CC)CCOc1ccc(C(=C(C)Cc2ccc(OC)cc2)c2ccc(OCCN(CC)CC)cc2)cc1`, for which the growth in the assay with T-47D breast was 64.2%; in the assay with MDA-MB-435 melanoma it was -66.1% (active); with SW-620 colon, -6.4% (active); with MCF7 breast, -33.8% (active); with HCT-116 colon, 16.3%; in the assay on HCC-2998 colon, 44.8%. Further, in the assay with KM12 colon, the growth is 48.6%.
As to `CCOC(=O)c1c(NC(=O)c2ccc(C(F)(F)F)cc2)sc2c(CN3CCN(C)CC3)c(O)ccc12`, the growth in the assay with T-47D breast is -35% (active); with MDA-MB-435 melanoma, -61.5% (active); in the assay with SW-620 colon it was -71.2% (active); with MCF7 breast it was -79.5% (active); in the assay with HCT-116 colon, -92.5% (active); in the assay on HCC-2998 colon, -74.9% (active). Also, the growth in the assay with KM12 colon is -21.2% (active).
With `N#Cc1cccc(-c2cc(-c3ccc4c(c3)OCCO4)[nH]n2)c1`, the growth is 36.4% in the assay on T-47D breast; 49.3% in the assay on BT-549 breast; -24.6% (active) in the assay with MDA-MB-435 melanoma; 12.2% in the assay with MCF7 breast; 23.1% in the assay with HCT-116 colon; 47.3% with HCC-2998 colon. In addition, the growth in the assay on KM12 colon was 36.4%.
Regarding `CCC(=C(c1ccc(OCCN(C)C)cc1)c1ccc(OCCN(C)C)cc1)c1ccc(Cl)cc1`, the growth with T-47D breast is -56% (active); with MDA-MB-435 melanoma, -88.6% (active); in the assay with SW-620 colon it was -72.4% (active); in the assay with MCF7 breast, -72.8% (active); in the assay on HCT-116 colon it was -67.7% (active); in the assay with HCC-2998 colon, -72.4% (active). For the same compound, in the assay on KM12 colon, the growth was -49.1% (active).
As to `COC(=O)CCCNCCCn1ccc2cc(NCc3cccc(-c4ccccc4)c3C)ccc21`, the growth with T-47D breast is 58%; in the assay with BT-549 breast, 90.2%; in the assay on MDA-MB-435 melanoma, 70.9%; in the assay with MCF7 breast it was 56.9%; in the assay with HCT-116 colon, 53%; in the assay on HCC-2998 colon it was 90.2%. The growth in the assay on KM12 colon is 85.9%.
Regarding `O=C(CSc1cc[n+](CCCCO)c2ccccc12)n1ccc2ccccc21`, the growth in the assay on T-47D breast is 96.6%; in the assay on MDA-MB-435 melanoma, 107%; in the assay with SW-620 colon, 99%; with MCF7 breast, 94.6%; with HCT-116 colon, 99.6%; with HCC-2998 colon, 113%. The growth in the assay on KM12 colon is 96.9%.
